Source: PubChem BioAssay (NCATS)
Inconclusive results are not listed. Where a call stands in place of a potency, no number is given. The source made the active and inactive calls. Calls follow the shape of the full dose curve; tested in HEK293 reporter line.

assay: qHTS for Inhibitors of the Functional Ribonucleoprotein Complex (vRNP) of Lassa (LASV) Arenavirus: LASV Primary Screen - GLuc reporter signal (AID 1347082); conditions: LASV minigenome vRNP, Gaussia luciferase reporter; series mostly up to 57.5 µM; also: nearly all actives have a fitted effect of over 60% in size
Potency is read from the fitted curve at half-maximal effect.

| SMILES | Potency |
| --- | --- |
| C=CC(C)(C)c1[nH]cnc1/C=C1\NC(=O)C(C(C)C)NC1=O (centres undefined) | inactive |
| CC(C)c1c(C(=O)Nc2ccccc2)c(-c2ccccc2)c(-c2ccc(F)cc2)n1CC[C@H](O)C[C@@H](O)CC(=O)O | inactive |
| COc1cc2c(cc1OC)-c1c(OC)c(OC)c(OC)c3ccnc(c13)C2=O | inactive |
| COc1ccc(C2COc3cc(O)ccc3C2)c(OC)c1O (centres undefined) | inactive |
| C/C=C1\NC(=O)[C@H](CC(N)=O)N(C)C(=O)C([C@@H](C)O)NC(=O)C(CCCc2ccc(OC)cc2)NC(=O)[C@H](C(C)C)NC(=O)/C(=C\C)NC(=O)[C@H](O)[C@@H](C[C@@H](O)CCCCCCC)NC(=O)[C@H](C)NC(=O)CN(C)C(=O)[C@H](CCC(N)=O)NC1=O (some centres undefined) | inactive |
| CO[C@H]1O[C@@H]2O[C@@]3(C)CC[C@@H]4[C@@H](C)CC[C@@H]([C@H]1C)[C@@]24OO3 | inactive |
| CN(C(=O)c1ccc(F)cc1C(F)(F)F)C1CCN(c2nnc(-c3ccnn3C)c3ccccc23)CC1 | inactive |
| Cc1cnn(C)c1C(=O)Nc1cc(Nc2ccc3c(C=Cc4ccccn4)n[nH]c3c2)ccc1F | 21.7 µM (active) |

assay: qHTS for Inhibitors of the Functional Ribonucleoprotein Complex (vRNP) of Lassa (LASV) Arenavirus: Viability assay - alamar blue signal for LASV Primary Screen (AID 1347083); conditions: cell viability, alamar blue fluorescence (LASV minigenome counter-screen); series mostly up to 57.5 µM; also: nearly all actives have a fitted effect of over 80% in size

| SMILES | Potency |
| --- | --- |
| CC(=O)c1ccc[nH]1 | inactive |
| C=CC(C)(C)c1c2occc2c(O)c2ccc(=O)oc12 | inactive |
| COc1cc(/C=C/C(=O)c2ccc(O)cc2O)ccc1O | inactive |
| CCCCCOC(=O)Nc1nc(=O)n([C@@H]2O[C@H](C)[C@@H](O)C2O)cc1F (some centres undefined) | inactive |
| O=C(O)CCNc1cc(N2CCc3ccccc3CC2)nc(-c2ccccn2)n1 | inactive |
| O=c1c(-c2ccc(O)cc2)coc2c(C3OC(CO)C(O)C(O)C3O)c(O)ccc12 (centres undefined) | inactive |
| Oc1ccc(C2CCN(c3ccnc4ccccc34)CC2)cc1O | 6.85 µM (active) |
| CON=C(C(=O)N[C@@H]1C(=O)N2C(C(=O)O)=C(CSC(=O)c3ccco3)CS[C@H]12)c1csc(N)n1 | inactive |
| COc1ccc([C@@H]2CC(=O)c3c(O)cc(O[C@@H]4O[C@H](CO)[C@@H](O)[C@H](O)[C@H]4OC4O[C@@H](C)[C@H](O)[C@@H](O)[C@H]4O)cc3O2)cc1O (some centres undefined) | inactive |
| O=c1ccn([C@@H]2O[C@H](COP(=O)(O)O)[C@@H](O)[C@H]2O)c(=O)[nH]1 | inactive |
| CCCCCC(=O)N[C@@H](c1ccccc1)[C@@H](O)C(=O)O[C@H]1C[C@@]2(O)[C@@H](OC(=O)c3ccccc3)C3[C@](C)(C(=O)[C@H](O)C(=C1C)C2(C)C)[C@@H](OC1OCC(O)C(O)C1O)C[C@H]1OC[C@@]31OC(C)=O (some centres undefined) | inactive |
| COc1ccnc2[nH]cc(C(=O)C(=O)N3CCN(C(=O)c4ccccc4)C[C@@H]3C)c12 | inactive |
| CC(=O)O[C@@H]1CC[C@@]2(C)[C@H](C1)[C@H](OC(C)=O)C[C@@H]1[C@@H]2C[C@H]2[C@@H]3CN4C[C@H](C)CC[C@H]4[C@H](C)[C@H]3CC[C@@]12O | inactive |
| CC(C)c1c(C(=O)Nc2ccccc2)c(-c2ccccc2)c(-c2ccc(F)cc2)n1CC[C@H](O)C[C@@H](O)CC(=O)O | inactive |
| CO[C@H]1O[C@@H]2O[C@@]3(C)CC[C@@H]4[C@@H](C)CC[C@@H]([C@H]1C)[C@@]24OO3 | inactive |
| Cc1cnn(C)c1C(=O)Nc1cc(Nc2ccc3c(C=Cc4ccccn4)n[nH]c3c2)ccc1F | 19.3 µM (active) |
